In PubChem BioAssay (NCATS) one finds Potency and activity change, negative = cytotoxicity data, which are given here for 13 compounds.

Inconclusive results are not listed. Values without a mark were called inactive. Calls of active or inactive are those of the source. Calls come from the whole dose curve; as a rule, active = well fitted cell-killing curve with a large enough effect; inconclusive = small, poorly fitted or top-dose-only effect, or effect the other way; inactive = flat fitted curve, though single readings scatter.

What all share (assay): Primary qHTS to identify gynecologic anti-cancer compounds using libraries of approved drugs and bioactive compounds (AID 1345084); note: nearly all actives have a fitted effect of over 55% in size
The subject of test [1] is C33A. Particulars: Gynecologic cancer cell panel viability, ATPlite luminescence, 48 h; series mostly up to 57.5 µM. The method, boiled down: (§1)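 48 h compound exposure at 37 C, 5% CO2; five-point qHTS. ATPlite luminescence readout of cell ATP.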
In test [2] the test system is CAOV3. The settings on record: Gynecologic cancer cell panel viability, ATPlite luminescence, 48 h; series mostly up to 57.5 µM. The method, boiled down: as §1
The test system of test [3] is CASKI. The settings on record: Gynecologic cancer cell panel viability, ATPlite luminescence, 48 h; series mostly up to 57.5 µM. The method, boiled down:
as §1

Test [4] has as its system Es-2. Particulars: Gynecologic cancer cell panel viability, ATPlite luminescence, 48 h; series mostly up to 57.5 µM. A digest of the protocol:
as §1

Test [5] deals with HeLa. Particulars: Gynecologic cancer cell panel viability, ATPlite luminescence, 48 h; series mostly up to 57.5 µM. A digest of the protocol: as §1
For test [6], the system named is Hek293T. The settings on record: Gynecologic cancer cell panel viability, ATPlite luminescence, 48 h, control line for the selectivity index; series mostly up to 57.5 µM. The method, boiled down: as §1
Test [7] concerns JEG-3. The settings on record: Gynecologic cancer cell panel viability, ATPlite luminescence, 48 h; series mostly up to 57.5 µM. The method, boiled down: as §1
In test [8] the test system is SKOV3. The settings on record: Gynecologic cancer cell panel viability, ATPlite luminescence, 48 h; series mostly up to 57.5 µM. A digest of the protocol:
as §1

Test [9] relates to Tov-21-G. Particulars: Gynecologic cancer cell panel viability, ATPlite luminescence, 48 h; series mostly up to 57.5 µM. A digest of the protocol:
as §1

Test [10] has as its system Tov112D. The settings on record: Gynecologic cancer cell panel viability, ATPlite luminescence, 48 h; series mostly up to 57.5 µM. A digest of the protocol:
as §1

For test [11], the system named is OV90. The settings on record: Gynecologic cancer cell panel viability, ATPlite luminescence, 48 h; series mostly up to 57.5 µM. The method, boiled down: as §1
Test [12] deals with PA-1. Particulars: Gynecologic cancer cell panel viability, ATPlite luminescence, 48 h; series mostly up to 57.5 µM. The method, boiled down:
as §1
% is set by controls: 0 for no effect and ±100 for the full control effect; potency is the fitted concentration of half-maximal effect.

Consider `CC(C)=CCCC1(C)C=Cc2c(c(C)cc3c2[nH]c2ccccc23)O1` (stereo not given), for which the Potency entry in test [1], in test [2], in [3], in test [4], in test [5] and in [6] was “inactive” each time. In addition, the Potency entry in test [7], in [9] and in test [10] was “inactive” in each case. Further, the Potency in test [8] is 8.91 µM (active).

Take `C/C=C/c1ccc2oc(-c3ccc(O)c(OC)c3)c(C)c2c1`: the Potency entry in test [1], in test [2], in test [3], in test [4], in [5] and in [6] was “inactive” throughout. Moreover, the Potency entry in test [7], in test [9] and in test [10] was “inactive” throughout. Further, the Potency in test [11] was 20 µM (active).

`O=C(CC1C(=O)Nc2ccccc21)OC[C@H]1O[C@@H](OCCc2ccc(O)cc2)[C@H](O)[C@@H](O)[C@@H]1O` (stereo not given in full): the Potency entry in test [1], in [2], in [3], in [4], in test [5] and in test [6] was “inactive” each time. Also, the Potency result in [7], in [11], in [9] and in test [10] was “inactive” throughout.

On to `CC(=O)O[C@@H]1[C@H](O)[C@@H](O[C@@H]2O[C@@H](C)[C@H](O[C@@H]3OC[C@@H](O)[C@H](O[C@@H]4OC[C@@H](O)[C@H](O)[C@H]4O)[C@H]3O)[C@@H](O[C@@H]3O[C@H](CO)[C@@H](O)[C@H](O)[C@H]3O)[C@H]2O)[C@H](OC(=O)[C@]23CCC(C)(C)C[C@H]2C2=CCC4[C@@]5(C)CC[C@H](O[C@@H]6O[C@H](C(=O)O)[C@@H](O)[C@H](O[C@@H]7OC[C@@H](O)[C@H](O)[C@H]7O)[C@H]6O[C@@H]6O[C@H](CO)[C@H](O)[C@H](O)[C@H]6O)[C@@](C)(C=O)C5CC[C@@]4(C)[C@]2(C)CC3)O[C@@H]1C` (stereo not given in full), for which the activity change, negative = cytotoxicity in test [1] was 0.359% [at 6.55 µM]; in [2], 19.4% [at 6.55 µM]; in [3], -13.6% [at 6.55 µM]; in [4], -2.98% [at 6.55 µM]; in [5], 2.25% [at 6.55 µM]; in test [6], -2.1% [at 6.55 µM]. Also, the activity change, negative = cytotoxicity in [7] is -8.94% [at 6.55 µM]; in [12], -3.62% [at 6.55 µM]; in test [9] it was -5.86% [at 6.55 µM]; in [10], 7.57% [at 6.55 µM].

For the compound `C/C=C(\C)C(=O)O[C@H]1[C@@H](O[C@]2(COC(=O)CC(C)C)O[C@H](COC(=O)C(C)CC)[C@@H](OC(C)=O)[C@@H]2O)O[C@H](COC(C)=O)[C@@H](O)[C@@H]1O` (stereo not given in full), the Potency entry in test [1], in test [2], in test [3], in [4], in [5] and in test [6] was “inactive” each time. For the same compound, the Potency entry in test [7], in test [11], in test [8], in [9] and in test [10] was “inactive” in each case.

`COc1cc(Nc2nc3c(s2)CCCC3c2ccc(F)cc2)ccc1-n1cnc(C)c1` (stereo not given): the Potency entry in test [1], in test [2], in test [3], in test [4], in test [5] and in test [6] was “inactive” each time. The Potency entry in test [7], in test [12], in test [9] and in [10] was “inactive” each time.

As for `CCC(C)/C=C(C)/C=C/c1cc2c(cn1)C(=O)C(C)(OC(C)=O)C(O)=C2Cl` (stereo not given), the Potency entry in test [1], in test [2], in [3], in test [4], in test [5] and in [6] was “inactive” each time. Moreover, the Potency result in test [7], in test [12], in test [8], in test [9] and in test [10] was “inactive” throughout.

Consider `O=C(c1cc2c(cc1F)OC(c1ccc(F)cc1)(c1ccc(Cl)cc1Cl)O2)N1CCOCC1` (stereo not given), for which the Potency result in test [1], in test [2], in test [3], in test [4], in test [5] and in [6] was “inactive” throughout. The Potency entry in [7], in [12], in test [9] and in test [10] was “inactive” in each case.

For `C1CCC[C@H]2CCCN3CC[C@@H](CCCCCC[C@@H]4CCCN5CC[C@@H](CC1)O[C@@H]45)O[C@@H]23`, the activity change, negative = cytotoxicity in test [1] is 6.95% [at 0.155 µM]; in test [2], 1.15% [at 0.155 µM]; in test [3] it was -13.7% [at 0.155 µM]; in [4] it was 2.67% [at 0.155 µM]; in test [5] it was 18.4% [at 0.155 µM]; in test [6] it was 4.56% [at 0.155 µM]. Besides, the activity change, negative = cytotoxicity in test [7] is -9.47% [at 0.155 µM]; in test [11] it was -15.5% [at 0.155 µM]; in [8] it was 0.0209% [at 0.155 µM]; in [9] it was 5.89% [at 0.155 µM]; in test [10], 2.94% [at 0.155 µM].

As to `CC1CCC23COC(=O)C2=CC(O)CC3C1(C)CCC1=CC(O)OC1=O` (stereo not given), the Potency entry in test [1], in test [2], in [3], in [4], in [5] and in [6] was “inactive” each time. In addition, the Potency entry in test [7], in [11], in test [9] and in test [10] was “inactive” throughout.

Regarding `O=C1OCc2cc3cccc(O[C@@H]4O[C@H](CO)[C@@H](O)[C@H](O)[C@H]4O)c3c(O)c21`, the Potency entry in test [1], in [2], in [3], in test [4], in [5] and in [6] was “inactive” each time. Also, the Potency entry in [7], in test [12], in test [8], in test [9] and in test [10] was “inactive” each time.

With `CN[C@H](CC(C)C)C(=O)N[C@H]1C(=O)N[C@@H](CC(N)=O)C(=O)N[C@H]2C(=O)N[C@H]3C(=O)N[C@H](C(=O)N[C@H](C(=O)O)c4cc(O)cc(O)c4-c4cc3ccc4O)[C@H](O[C@H]3C[C@](C)(N)[C@@H](O)[C@H](C)O3)c3ccc(c(Cl)c3)Oc3cc2cc(c3O[C@@H]2O[C@H](CO)[C@@H](O)[C@H](O)[C@H]2O[C@H]2C[C@](C)(NCc3ccc(-c4ccc(Cl)cc4)cc3)[C@@H](O)[C@H](C)O2)Oc2ccc(cc2Cl)[C@H]1O`, the Potency result in [1], in test [2], in test [3], in [4], in [5] and in [6] was “inactive” each time. For the same compound, the Potency entry in [7], in [12], in test [8], in [9] and in test [10] was “inactive” each time.

Take `N#Cc1ccc(C(=O)N2CCC3(CC2)N=C(N)c2c(F)ccc(F)c2N3)cn1`: the Potency entry in test [1], in test [2], in [3], in [4], in test [5] and in test [6] was “inactive” in each case. Also, the Potency entry in [7], in test [11], in test [9] and in test [10] was “inactive” in each case.
